# Results: PubChem BioAssay (EPA / NIEHS)
# “And” between values parts separate entries of the source, which are not always exact repeats. Identical values can stand only once. Records with an inconclusive call do not appear. Some structures have more than one record in an assay (separate samples or runs), and their calls can disagree. The source made the active and inactive calls. Rule for the calls, unless noted: active = hit-call score of the fitted dose curve at least 0.9, where 1 is the maximum; inactive = score below 0.9.
# Tests used:
# [1] = TAMU_PeakParms_SingleDonor1434_QT: Texas A&M University (TAMU) 1.5-hr Human Induced Pluripotent Stem Cell (iPSC)-derived Cardiomyocytes Calcium (Ca+2) Flux Assay for Cardiotoxicity: QT (decay-rise ratio) (AID 2284235; active = hit-call score of the fitted dose curve at least 0.9, where 1 is the maximum)
# In short: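 iPSC-derived cardiomyocytes (single donor 1434) dosed at 0.2, 1, 10, 100 uM final in 0.5% DMSO, 90 min at 37C. Ca2+ flux fluorescence decay/rise ratio; EC05 (5% increase versus DMSO) as POD, excluding beat-arrest and severe-notch data.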
# [2] = UKN4_HCS_LUHMES_cell_viability: Viability Assessment in the University of Konstanz (UKN) Leist Lab Neurite Outgrowth Assay in human LUHMES cells (UKN4) (AID 2284232)
# In short: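 LUHMES precursors differentiated 2 days, replated at 30000 cells/well without cAMP/GDNF, then compound-treated 24 h. Viability from Hoechst H-33342 and calcein-AM live staining (30 min) by high-content fluorescence imaging; bidirectional fit versus DMSO.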
# [3] = UKN2_HCS_IMR90_cell_viability: Viability Assessment in the University of Konstanz (UKN) Leist Lab Neural Crest Cell Migration Assay in human induced IMR90 Pluripotent Stem Cells (UKN2) (AID 2284233);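 note: viability of neural crest cells differentiated from IMR90 iPSC measured by calcein-AM fluorescence imaging; cells exposed to compound for 24 h after a 24 h migration phase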
# In short: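 Human IMR90-derived neural crest cells were allowed to migrate for 24 h into a cell-free zone, then exposed to test chemicals for 24 h. Calcein-AM and Hoechst staining with high-content imaging gave viability, analysed against DMSO baseline.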
# [4] = TAMU_HCS_1.5hr_SingleDonor1434_Cytotoxicity: Cytotoxicity Assessment using High-content Screening (HCS) Fluorescent Imaging for the Texas A&M University (TAMU) 1.5-hr Human Induced Pluripotent Stem Cell (iPSC)-derived Cardiotoxicity Assay (AID 2284234; active = hit-call score of the fitted dose curve at least 0.9, where 1 is the maximum)
# In short: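 Human iPSC-derived cardiomyocytes dosed at 0.2, 1, 10, 100 uM final (0.5% DMSO) for 90 min at 37 C. Hoechst 33342-stained nuclei counted by 10x high-content imaging; POD is EC10, a 10% drop in total cell count versus DMSO.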
# [5] = CCTE_Mundy_HCI_Cortical_NOG_NeuronCount: CCTE's Neurite Outgrowth Assay in rat cortical cells for Neuron Count, Mundy Lab (AID 2284236; active = hit-call score of the fitted dose curve at least 0.9, where 1 is the maximum;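 note: neurons counted by imaging betaIII-tubulin and Hoechst stained cortical cells; cells exposed to compound for about 48 hours before fixation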)
# In short: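 Read-out: neuron number by high-content imaging of betaIII-tubulin (Alexa Fluor-488) and Hoechst-labelled rat primary cortical cells.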
# [6] = CCTE_Mundy_HCI_Cortical_NOG_BPCount: CCTE's Neurite Outgrowth Assay in rat cortical cells for Branch Point Count, Mundy Lab (AID 2284237);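 for AC50: branch points counted about two days after chemical exposure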
# In short: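 Measured 50.33 h after dosing, this morphology endpoint uses rat primary cortical cultures labelled for betaIII-tubulin. Branch points are quantified by high-content imaging, with DMSO as negative control and baseline.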
# [7] = CCTE_Mundy_HCI_hNP1_Casp3_7: CCTE's Caspase-Glo 3/7 Assay in human neuroprogenitor cells for Apoptosis, Mundy Lab (AID 2284240)
# In short: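 Apoptosis is scored by activated caspase-3/7 luminescence in WA09-derived neural progenitor cells, measured 26.5 h after chemical dosing. Values represent gain of signal relative to DMSO vehicle.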
# [8] = read-out: Vascular cell adhesion molecule 1 (VCAM1), VCAM1 (gene 7412); assay: BSK_MyoF_VCAM1: BioMAP Diversity Plus: MyoF Assay for Vascular cell adhesion molecule 1 (VCAM1) Biomarker Activity (AID 2284231); settings: primary human lung fibroblasts
# In short: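 Primary human lung fibroblasts (BioMAP MyoF system) dosed with chemical, VCAM-1 measured by ELISA 24 hours later. Fitted in the positive direction against DMSO; parallel SRB staining assessed cytotoxicity.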
# [9] = read-out: Collagen I, COL1A1 (gene 1277); assay: BSK_MyoF_CollagenI: BioMAP Diversity Plus: MyoF Assay for Collagen I Biomarker Activity (AID 2284238); settings: primary human lung fibroblasts
# In short: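 Primary human lung fibroblasts (MyoF system) treated 24 h; Collagen I quantified by ELISA and fitted in positive direction against DMSO. Parallel SRB total-protein staining assessed overt cytotoxicity.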
# [10] = read-out: Collagen III, COL3A1 (gene 1281); assay: BSK_MyoF_CollagenIII: BioMAP Diversity Plus: MyoF Assay for Collagen III Biomarker Activity (AID 2284239); settings: primary human lung fibroblasts
# In short: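 Primary human lung fibroblasts (BioMAP MyoF system) exposed 24 h. Collagen III measured by ELISA; positive-direction fit relative to DMSO.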
compound,measurement,setting,value
CN1CSC(=S)N(C)C1,outcome,[1],inactive
O=S1OCC2C(CO1)C1(Cl)C(Cl)=C(Cl)C2(Cl)C1(Cl)Cl (stereo not given),AC50,[2],18.7 µM (active)
same,AC50,[3],14.8 µM (active)
same,outcome,[4],inactive
same,outcome,[1],inactive
same,AC50,[5],25.2 µM (active)
same,AC50,[6],21.4 µM (active)
same,AC50,[7],19.4 µM (active)
COP(=S)(OC)Oc1ccc([N+](=O)[O-])cc1,outcome,[2],inactive
same,AC50,[5],2.98 µM (active)
same,AC50,[6],23.2 µM (active)
same,outcome,[7],inactive
O=C(O)C(F)(F)C(F)(F)C(F)(F)C(F)(F)C(F)(F)C(F)(F)C(F)(F)F,outcome,[8],inactive
same,AC50,[2],89.4 µM (active)
same,outcome,[3],inactive
same,outcome,[5],inactive
same,outcome,[6],inactive
same,outcome,[9],inactive
same,outcome,[10],inactive
same,outcome,[7],inactive
CCOCN(C(=O)CCl)c1c(C)cccc1CC,AC50,[4],81.6 µM (active)
ClC1C(Cl)C(Cl)C(Cl)C(Cl)C1Cl (stereo not given),AC50,[8],16.3 µM (active) and 261 nM (active)
same,outcome,[2],inactive
same,outcome,[3],inactive
same,AC50,[9],25.5 µM (active)
same,outcome,[9],inactive
same,AC50,[10],30.3 µM (active)
same,outcome,[10],inactive
O=S(=O)(O)C(F)(F)C(F)(F)C(F)(F)C(F)(F)C(F)(F)C(F)(F)C(F)(F)C(F)(F)F,outcome,[8],inactive
same,AC50,[2],20.4 µM (active)
same,outcome,[5],inactive
same,outcome,[6],inactive
same,outcome,[9],inactive
same,outcome,[10],inactive
same,outcome,[7],inactive
